Test results: PubChem BioAssay
A number with no mark means an inactive call. No rule for the calls is given here.

Biological target: L-lactate dehydrogenase (Plasmodium falciparum (isolate CDC / Honduras)) (UniProt Q27743)
Test: PfLDH activity inhibition – cell lysate, 3D7 strain, counter-screen for P. falciparum growth inhibition project (AID 2304);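 also: 0% = vehicle and 100% = reference inhibitor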
Conditions: P. falciparum 3D7 crude extract, LDH APAD/NBT absorbance; at 2 µM; hits give high values

Chain of L-lactate dehydrogenase (Plasmodium falciparum (isolate CDC / Honduras)) (Q27743 whole entry, looked up): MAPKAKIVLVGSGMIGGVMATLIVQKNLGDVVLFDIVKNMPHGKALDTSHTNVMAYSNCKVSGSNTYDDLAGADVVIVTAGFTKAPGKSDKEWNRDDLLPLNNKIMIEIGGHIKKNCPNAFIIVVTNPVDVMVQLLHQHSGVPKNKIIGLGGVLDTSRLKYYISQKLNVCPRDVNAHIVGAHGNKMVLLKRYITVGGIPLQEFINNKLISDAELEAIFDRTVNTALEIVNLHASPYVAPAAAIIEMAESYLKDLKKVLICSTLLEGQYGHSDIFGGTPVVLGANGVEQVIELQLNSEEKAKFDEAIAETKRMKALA

Structure (SMILES) | inhibition
CC[C@H](C)CNC(=O)c1cncc(-c2ccc(CNCCOc3ccccc3)cc2)c1 | 3%
COc1cccc(NC(=O)Nc2ccc(C)c(-c3ccc(C(=O)Nc4ccncc4)cc3)c2)c1 | 1%
CCCNCc1c(O)ccc2c(CNCCC)c(O)ccc12 | -1%
Clc1ncnc2ncn(Cc3cccc(Br)c3)c12 | 3%
CCN(CC)CCN(Cc1ccc(-c2ccc(C(F)(F)F)cc2)cc1)C(=O)c1ccc(-c2ccc(NC(=O)OC)cc2C)cc1 | -6%
CCNc1cc(C)nc(Nc2ccc(NC(=O)c3ccccc3)cc2)n1 | -1%
Cc1cccc2[nH]c(-c3cccc(-c4ccc(C(=O)NCc5ccccc5S(C)(=O)=O)cc4)c3)nc12 | 1%
CO/C(=C\C=C\c1cc2cc(Cl)c(Cl)cc2[nH]1)C(=O)NCCCCN1CCN(c2ccccc2OC)CC1 | -1%
COc1ccc(CNC2CCN(C)CC2)cc1-c1cccc(S(=O)(=O)NCc2ccccc2)c1 | -1%
O=C(c1cccc(Br)c1)N1CCN(c2ccc([N+](=O)[O-])c(NC3CC3)c2)CC1 | 3%
CN(C)CCNc1cc(-c2ccc3ccccc3c2)nc2ccccc12 | -5%
CC1(C)N=C(N)N=C(N)C1c1ccc(Cl)cc1 (stereo not given) | 1%
CCCCCCCc1c2c(C)c(C(=O)OCC)nc-2cc2n1CC(C)=C2C | 1%
COc1ccccc1Oc1c(N(C)S(=O)(=O)c2ccc(C(C)C)cc2)nc(C(F)(F)F)nc1N(C)S(=O)(=O)c1ccc(C(C)C)cc1 | -6%
Cc1ccc(CN2CCCN(Cc3cccc(C(=O)Nc4ccc(C(C)(C)C)cc4)c3)CC2)s1 | -5%
CCN(CC)C(=NCCCCCCN=C(NC(N)=NCc1ccc(Cl)cc1Cl)N(CC)CC)NC(N)=NCc1ccc(Cl)cc1Cl | -3%
CCCNCc1ccc(-c2ccc(CN(Cc3cccs3)C(=O)C3CCN(C)CC3)cc2)nc1 | -3%
O=C(Nc1cccc(-c2cccc(-c3nc4ccc(C(F)(F)F)cc4[nH]3)c2)c1)c1ccncc1 | 4%
CN(C)CCNC(=O)c1cccc(-c2cnc3ccc(NCc4ccc(Cl)c(Cl)c4)nn23)c1 | -2%
CC(C)(C)S[C@H]1S[C@H](SC(C)(C)C)[C@@H](OC(=O)c2ccccc2)C(OC(=O)c2ccccc2)[C@H]1OC(=O)c1ccccc1 (stereo not given in full) | 5%

Structure (SMILES) | inhibition
COC(=O)Cn1c(C2CCN(CC3CCN(C(=O)/C=C/c4ccc(Cl)c(Cl)c4)CC3)CC2)nc2ccccc21 | -1%
N#CCCN1CCN(Cc2cccc(-c3ccc(-c4nc5ccccc5[nH]4)s3)c2)CC1 | -4%
COc1ccc(-c2cccc(NC(=O)c3ccc(Cl)cc3)c2)cc1CN1CCNCC1 | -3%
CCCCCCOc1ccc(C(=O)N(Cc2ccccc2)c2c(-c3ccccc3)nc3cc(C)ccn23)cc1 | 3%
Fc1cccc(COc2ccc(-n3ccc4c(NCCCn5ccnc5)ncnc43)cc2Cl)n1 | -2%
COc1ccc(O)c(C(=O)c2cc(C(=O)NC3CCCCC3)c(=O)n(C3CCCCC3)c2)c1 | 3%
Cc1ccc(N(CCC(=N)N)Cc2ccccc2)cc1 | -3%
CC(C)Oc1ccccc1-c1csc(C(=O)NCC2CCN(Cc3ccc(C(C)(C)C)cc3)C2)c1 (stereo not given) | 2%
O=C1COc2ccc(CNC3CCC(O)(CCc4ccnc5cc6c(cc45)OCCO6)CC3)nc2N1 (stereo not given) | -6%
C#CCCC(=O)Nc1cccc(-c2cccc(-c3nc4ccc(C(F)(F)F)cc4[nH]3)c2)c1 | -4%
CC(=O)Oc1ccc(C(=O)Oc2ccccc2C#CC#N)cc1OC(C)=O | -1%
Cc1[nH]c(C)c(-c2ccc(-c3cccc(OC(F)(F)F)c3)nc2)c(=O)c1Cl | -2%
FC(F)(F)c1ccc2nc(-c3ccc(-c4ccc(CNCCN5CCNCC5)cc4)s3)[nH]c2c1 | -2%
CCCCCCP(=O)(COc1ccc(CCN(CC(O)COc2cccc3[nH]c(C(N)=O)cc23)CC(O)COc2cccc3[nH]c(C(N)=O)cc23)cc1)OCCCC (stereo not given) | 3%
C[C@@H]1CN(c2cnn(C/C=C/c3ccc(NC(=O)c4ccc(Cl)cc4)cc3)c(=O)c2Cl)C[C@H](C)N1 | -2%
Cc1noc(C)c1-c1cccc(CNCc2cccc(-c3cccc(-c4nc5c(C)cccc5[nH]4)c3)c2)c1 | 4%
CNCc1ccc(-c2ccc3ccnc(N)c3c2)cc1 | 5%
COc1ccc(Cc2cccc(C(C(=O)NCc3cc(Cl)cc(Cl)c3)N3CCN(C)CC3)c2)cc1 (stereo not given) | -9%
N#Cc1ccc2c(c1)CCN(CCC1CCC(NC(=O)/C=C/c3nc4ccccc4s3)CC1)CC2 (stereo not given) | -4%
O=C(NC1CCCCC1)N(Cc1ccc(-c2cccc(CNC3CCCC3)c2)cc1)C1CCN(Cc2ccccc2)CC1 | 3%
